Laboratory results: PMC13541613, “GHT-SELEX demonstrates unexpectedly high intrinsic sequence specificity and complex DNA binding of many human transcription factors”

Legend:
Test in all cases: HT-SELEX; 20 mM HEPES pH 7, 140 mM KCl, 5 mM NaCl, 1 mM K2HPO4, 2 mM MgSO4, 100 uM EGTA, ZnSO4, 0.1% Tween20; room temperature, 1 h; high values mean tight binding
Details in all cases: protein: ivt; tags: eGFP (N-terminal); dsDNA, one strand shown
ZNF721 full-length = ZNF721 full-length (Homo sapiens, UniProt Q8TF20-2 1-923)
How it was run: (§1)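 The binding signal is a relative k-mer count in selected reads, and higher values mean tighter binding. To obtain these reads, bead-bound tagged transcription factor (full-length or DNA-binding-domain fragment, produced in HEK293 lysate or cell-free extract) was mixed with a randomized 40-base DNA library for 1 h at room temperature in low-stringency HEPES/KCl buffer with Tween20. Bound DNA was recovered by washing and heat elution, PCR-amplified through successive cycles and sequenced on Illumina (~3 million 60 bp reads per sample).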

ZNF721 DBD1 = ZNF721 DBD1 (Homo sapiens, UniProt Q8TF20-2 29-461)
How it was run: as §1

ZNF721 DBD2 = ZNF721 DBD2 (Homo sapiens, UniProt Q8TF20-2 395-923)
How it was run: as §1

ZNF721 DBD1, sequence (Q8TF20 17-449): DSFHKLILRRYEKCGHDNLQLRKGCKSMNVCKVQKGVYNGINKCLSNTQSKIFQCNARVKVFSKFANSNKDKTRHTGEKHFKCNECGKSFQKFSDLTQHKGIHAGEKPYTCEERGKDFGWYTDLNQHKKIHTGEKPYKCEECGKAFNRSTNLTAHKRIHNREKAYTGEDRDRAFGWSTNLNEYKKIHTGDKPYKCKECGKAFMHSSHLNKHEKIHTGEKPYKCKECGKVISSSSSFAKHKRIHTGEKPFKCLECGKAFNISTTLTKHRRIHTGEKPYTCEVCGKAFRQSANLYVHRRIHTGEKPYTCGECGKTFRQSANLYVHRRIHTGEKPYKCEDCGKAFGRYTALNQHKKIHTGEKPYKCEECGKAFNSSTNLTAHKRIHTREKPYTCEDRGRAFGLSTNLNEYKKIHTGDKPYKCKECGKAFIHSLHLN
ZNF721 DBD2, sequence (Q8TF20 383-911): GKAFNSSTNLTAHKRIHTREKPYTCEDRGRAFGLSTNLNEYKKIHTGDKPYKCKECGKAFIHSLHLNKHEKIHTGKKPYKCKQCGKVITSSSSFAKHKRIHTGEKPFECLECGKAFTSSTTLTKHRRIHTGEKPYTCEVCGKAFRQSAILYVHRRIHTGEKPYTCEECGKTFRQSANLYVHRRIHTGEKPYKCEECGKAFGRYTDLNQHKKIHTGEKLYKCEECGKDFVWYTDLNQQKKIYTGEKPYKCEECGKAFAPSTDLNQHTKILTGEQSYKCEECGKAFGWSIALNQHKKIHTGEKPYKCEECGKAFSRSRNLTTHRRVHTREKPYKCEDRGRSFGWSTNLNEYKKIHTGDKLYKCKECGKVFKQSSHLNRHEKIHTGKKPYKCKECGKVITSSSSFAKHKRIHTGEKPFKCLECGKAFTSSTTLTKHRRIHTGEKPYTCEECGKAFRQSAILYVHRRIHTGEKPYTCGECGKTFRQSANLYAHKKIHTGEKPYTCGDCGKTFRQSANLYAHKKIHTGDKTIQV
ZNF721 full-length, sequence (Q8TF20 other isoform, or with tags, fused parts or gaps): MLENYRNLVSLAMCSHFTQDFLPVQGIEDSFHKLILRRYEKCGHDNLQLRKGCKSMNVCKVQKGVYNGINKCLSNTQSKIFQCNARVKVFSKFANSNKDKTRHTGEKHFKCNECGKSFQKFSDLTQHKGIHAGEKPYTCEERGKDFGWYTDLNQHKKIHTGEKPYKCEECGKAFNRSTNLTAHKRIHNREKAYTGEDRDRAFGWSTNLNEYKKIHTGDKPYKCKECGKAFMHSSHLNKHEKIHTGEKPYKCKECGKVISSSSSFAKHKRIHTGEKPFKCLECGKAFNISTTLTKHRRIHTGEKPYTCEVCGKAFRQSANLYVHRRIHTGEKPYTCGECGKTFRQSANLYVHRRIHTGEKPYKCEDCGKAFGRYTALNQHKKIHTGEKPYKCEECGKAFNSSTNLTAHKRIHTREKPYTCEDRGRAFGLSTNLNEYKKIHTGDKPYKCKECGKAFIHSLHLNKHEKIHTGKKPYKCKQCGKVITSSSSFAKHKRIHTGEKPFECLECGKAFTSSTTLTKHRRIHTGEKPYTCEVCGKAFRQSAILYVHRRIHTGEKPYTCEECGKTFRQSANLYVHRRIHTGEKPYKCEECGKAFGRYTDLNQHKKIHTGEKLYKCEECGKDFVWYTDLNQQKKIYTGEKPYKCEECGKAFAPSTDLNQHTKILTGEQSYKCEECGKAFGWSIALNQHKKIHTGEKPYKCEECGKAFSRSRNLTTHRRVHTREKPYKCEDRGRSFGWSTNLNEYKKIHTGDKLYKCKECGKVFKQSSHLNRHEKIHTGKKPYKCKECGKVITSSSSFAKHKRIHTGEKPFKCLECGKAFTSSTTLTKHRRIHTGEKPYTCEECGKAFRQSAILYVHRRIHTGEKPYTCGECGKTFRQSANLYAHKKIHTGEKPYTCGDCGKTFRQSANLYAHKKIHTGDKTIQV

Sequence | binding signal (ZNF721 full-length) [relative 10-mer count] | binding signal (ZNF721 DBD1) [relative 10-mer count] | binding signal (ZNF721 DBD2) [relative 10-mer count]
CCATCCCCAC | 0.116 | 0.00537 | 0.00372
CCACCCACCA | 0.237 | 0.00977 | 0.00791
AGGGGCGGGG | 0.125 | 0.0044 | 0.00168
CCACGCCACC | 0.105 | 0.00353 | 0.00443
CAAAAAGCAG | 0.159 | 0.00156 | 0.172
GACCCACCCC | 0.124 | 0.00427 | 0.0018
CCCACCCACG | 0.141 | 0.00472 | 0.00551
AAAAAAAACA | 0.37 | 0.00592 | 0.252
CCCCCCCAAC | 0.155 | 0.0044 | 0.00791
CCGCCACCAC | 0.106 | 0.00417 | 0.0036
CCTCCCCTCC | 0.155 | 0.00812 | 0.0132
CACCCCCCCC | 0.217 | 0.00789 | 0.00384
CGCCCCCACC | 0.19 | 0.00945 | 0.00515
GCCTCCCCCC | 0.115 | 0.00518 | 0.00791
CACGCCCCCC | 0.123 | 0.00454 | 0.00635
CACCACCCGC | 0.111 | 0.00454 | 0.00527
GGGCGGGGGA | 0.122 | 0.00482 | 0.00216
CCATCCCCCC | 0.155 | 0.00592 | 0.0036
CGCTTCTTTC | 0.12 | 0.081 | 0.0018
ACCCCCCCGC | 0.112 | 0.00248 | 0.003

Sequence | binding signal (ZNF721 full-length) [relative 10-mer count] | binding signal (ZNF721 DBD1) [relative 10-mer count] | binding signal (ZNF721 DBD2) [relative 10-mer count]
AAAAAAGCTC | 0.21 | 0.0749 | 0.00515
ACCCCTCCCC | 0.189 | 0.00688 | 0.00216
CACCCCTCCC | 0.181 | 0.00826 | 0.00336
CCCACCACAC | 0.155 | 0.00583 | 0.00947
CCCCTCACCC | 0.187 | 0.00711 | 0.00503
ACCCTCCCAC | 0.119 | 0.00734 | 0.00587
ACCCCCCAAC | 0.103 | 0.00321 | 0.00407
CCCCCGCCCG | 0.109 | 0.00372 | 0.00192
CGCCCCCCAC | 0.156 | 0.00679 | 0.00407
AAAAGCTATC | 0.233 | 0.129 | 0.00168
CCCACCCCAA | 0.151 | 0.00642 | 0.00575
CCCCTCCCGC | 0.137 | 0.00665 | 0.00635
AACAAAAAAA | 0.116 | 0.0078 | 0.069
CACACCCCAC | 0.123 | 0.00394 | 0.00419
GCCCCAACCC | 0.105 | 0.00376 | 0.00168
CCACCAACCC | 0.156 | 0.0067 | 0.00491
ATAAAAAAGC | 0.12 | 0.0221 | 0.0443
GAAAAGCAGC | 0.106 | 0.00147 | 0.125
CCCCTCCCCA | 0.188 | 0.00734 | 0.00455
GCCACCACCC | 0.106 | 0.00413 | 0.00204

Sequence | binding signal (ZNF721 full-length) [relative 10-mer count] | binding signal (ZNF721 DBD1) [relative 10-mer count] | binding signal (ZNF721 DBD2) [relative 10-mer count]
AAAAACAGTA | 0.176 | 0.00119 | 0.212
CCCCACCACC | 0.447 | 0.0213 | 0.00767
GCCCCACCAC | 0.137 | 0.00555 | 0.00743
AGAAAGAAGC | 0.136 | 0.0675 | 0.00216
CCCTCCGCCC | 0.192 | 0.00936 | 0.00491
CCGACCCCCC | 0.153 | 0.00541 | 0.00108
CCCACACCAC | 0.137 | 0.00541 | 0.00503
CACCCCCACA | 0.116 | 0.00482 | 0.00779
AAAGCAGTAC | 0.156 | 0.0228 | 0.0905
ATGTGTATGA | 0.12 | 0.124 | 0.0018
CTCCCCACCA | 0.115 | 0.00596 | 0.00587
CGCCCCTCCC | 0.158 | 0.00605 | 0.00336
CCGAAAAAAA | 0.115 | 0.0118 | 0.0585
CCGTCCACCC | 0.103 | 0.00472 | 0.0036
GCCACCCCCA | 0.107 | 0.00326 | 0.00216
CTCCCCCCGC | 0.114 | 0.00468 | 0.00144
AAAAAAGCAG | 0.862 | 0.0227 | 0.588
CCGACCCACC | 0.115 | 0.00367 | 0.00467
CCCCCTCCAC | 0.179 | 0.00908 | 0.00479
CCCCACACCC | 0.274 | 0.01 | 0.00443
